Laboratory results as given in PubChem BioAssay AID434970 (Sanford-Burnham Center for Chemical Genomics, 2010).
The campaign covered roughly 11,000 compounds. About 310 (2.8%) were called active. The sample holds actives, similar compounds and a random draw of the others, so the mix is not that of the screen. Cut-off read from the data, not from the text of the source: active = activity change below about -85%; inactive = the rest.

The compounds below were run on intestinal alkaline phosphatase [Mus musculus] (assay: activators of mouse IAP, confirmation, biochemical, luminescence, single concentration (AID 434970)). Details: purified mouse IAP, CDP-Star luminescence, 30 min, at 10 µM; activation factor: measured here: IAP activation factor, stronger effect = higher value; activity change, negative = activation: stronger effect = lower value.
`C[C@H](CO)N1C[C@H](C)[C@@H](CN(C)C(=O)Nc2ccc(C(F)(F)F)cc2)Oc2ccc(NC(=O)NC3CCCCC3)cc2C1=O` was tested, and the activation factor was 1.76 and the activity change, negative = activation was -76.3% (inactive).
In the case of `Cc1ccc(C)c(CN2CCC(CNC(=O)Nc3ccc(C)c(C)c3)CC2)c1`, the activation factor is reported as 2.21 and the activity change, negative = activation is reported as -121% (active).
`COC(=O)c1c(NC(=O)Nc2ccc(Cl)cc2)sc(C)c1C` was tested, and the activation factor was 0.99 and the activity change, negative = activation was 1% (inactive).
With `Cc1cc(C)c(S(=O)(=O)NNC(=O)C2CCN(Cc3ccccc3)CC2)c(C)c1` the activation factor was 0.968 and the activity change, negative = activation was 3.2% (inactive).
`COc1ccc(CCNC(=O)NC2CCCCC2)cc1` was tested, and the activation factor was 0.976 and the activity change, negative = activation was 2.4% (inactive).
For `O=C(CC1CCCC1)Nc1nnc(C2CC2)s1`, the activation factor was 0.933 and the activity change, negative = activation was 6.65% (inactive).
`Cc1ccc(CNC(=O)COC(=O)c2c(C)noc2C)cc1` was tested, and the activation factor was 0.891 and the activity change, negative = activation was 10.9% (inactive).
With `O=C(NCCN1CCN(Cc2ccccc2)CC1)Nc1cc(Cl)cc(Cl)c1` the activation factor was 1.43 and the activity change, negative = activation was -42.5% (inactive).
`COc1ccc(C2/C=C\CN(C(=O)c3ccccc3)CC(=O)N2Cc2cccc(F)c2)cc1` (centres undefined) was tested, and the activation factor was 1.01 and the activity change, negative = activation was -1.35% (inactive).
For `COc1cc(-c2nnc3sc(Cc4ccccc4)nn23)cc(OC)c1OC`, the activation factor was 0.942 and the activity change, negative = activation was 5.85% (inactive).
`COc1cc(NC(=O)NCC2CCN(Cc3ccc(C)cc3)CC2)cc(OC)c1OC` was tested, and the activation factor was 1.88 and the activity change, negative = activation was -88.3% (inactive).
`CC(C)C(=O)Nc1ncc(C(F)(F)F)cc1Cl` was tested, and the activation factor was 1.02 and the activity change, negative = activation was -2.1% (inactive).
`Cc1ccc(C)c(CN2CCC(CNC(=O)Nc3ccc(C)c(F)c3)CC2)c1` was tested, and the activation factor was 2.16 and the activity change, negative = activation was -116% (active).
For `O=C(Nc1cccnc1)Nc1cc(Cl)cc(Cl)c1`, the activation factor was 1.69 and the activity change, negative = activation was -68.7% (inactive).
In the case of `O=C(CCc1nc2ccccc2c(=O)[nH]1)NC1CCN(Cc2ccccc2)CC1`, the activation factor is reported as 0.905 and the activity change, negative = activation is reported as 9.55% (inactive).
In the case of `CC(C)(C)N(NC(=O)Nc1ccc(Cl)c(Cl)c1)C(=O)c1ccccc1`, the activation factor is reported as 3.95 and the activity change, negative = activation is reported as -295% (active).
With `COc1ccc(NC(=O)Nc2ccc3c(c2)C(=O)N([C@H](C)CO)C[C@H](C)[C@@H](CN(C)C(=O)NC2CCCCC2)O3)cc1` the activation factor was 1.64 and the activity change, negative = activation was -64% (inactive).
`CCn1nc(C)c(CN2CCC(C(=O)Nc3cccc(-c4cccc(Cl)c4)c3)CC2)c1C` was tested, and the activation factor was 4.74 and the activity change, negative = activation was -374% (active).
In the case of `O=C(Nc1ccc(Br)cc1)NC1CCCCCCC1`, the activation factor is reported as 2.74 and the activity change, negative = activation is reported as -174% (active).
For `COc1ccc(C(=O)Nc2cccc(C(C)=O)c2)c(OC)c1OC`, the activation factor was 0.951 and the activity change, negative = activation was 4.95% (inactive).
For `O=C(O)[C@H]1CC=C[C@H]2CCN(Cc3ccc(Cl)c(Cl)c3)C(=O)[C@@H]12`, the activation factor was 1.05 and the activity change, negative = activation was -5.25% (inactive).
With `COc1ccc(NC(=O)Cc2ccccc2)cc1` the activation factor was 0.897 and the activity change, negative = activation was 10.3% (inactive).
`Cn1c(Cn2cnc3ccccc32)nnc1SCC(=O)CC(=O)Nc1ccccc1` was tested, and the activation factor was 0.996 and the activity change, negative = activation was 0.45% (inactive).
`CC1(C)Cc2noc(N)c2C(C)(C)N1OC(=O)c1cccs1` was tested, and the activation factor was 1.04 and the activity change, negative = activation was -3.75% (inactive).
With `COc1ccc(NC(=O)Nc2ccccc2)cc1S(=O)(=O)N1CCCCC1` the activation factor was 2.87 and the activity change, negative = activation was -187% (active).
With `NC(=O)c1c(NC(=O)CSc2nnc(-c3ccco3)n2-c2ccccc2)sc2c1CCC2` the activation factor was 0.759 and the activity change, negative = activation was 24.1% (inactive).
In the case of `FC(F)Sc1ccc(NC(=S)NC(c2ccccc2)c2ccccc2)cc1`, the activation factor is reported as 3.77 and the activity change, negative = activation is reported as -277% (active).
In the case of `OC[C@@H]1[C@@H](c2ccc(Cl)cc2)C(c2ccccc2)=NN1c1ccccc1`, the activation factor is reported as 1.77 and the activity change, negative = activation is reported as -76.8% (inactive).
`CC(C)(C)N(C(=O)Cn1nnc(-c2ccc(F)cc2)n1)C(C(=O)NC1CCCC1)c1ccncc1` (centres undefined) was tested, and the activation factor was 0.935 and the activity change, negative = activation was 6.5% (inactive).
In the case of `Cc1ccc(NC(=O)NCCCc2ccccc2)cc1`, the activation factor is reported as 1.29 and the activity change, negative = activation is reported as -28.6% (inactive).
In the case of `CCCCN1CC[C@@H]2C=CC[C@H](C(=O)OC)[C@@H]2C1=O`, the activation factor is reported as 0.952 and the activity change, negative = activation is reported as 4.85% (inactive).
For `CC(O)c1nc2ccccc2n1Cc1nnc(-c2ccc(Cl)cc2)o1` (centres undefined), the activation factor was 0.857 and the activity change, negative = activation was 14.3% (inactive).
In the case of `OC(c1cccc(OCc2ccccc2)c1)c1nnc(-c2ccccc2)o1` (centres undefined), the activation factor is reported as 1.03 and the activity change, negative = activation is reported as -3.4% (inactive).
With `COc1ccc(NC(=O)N(C)C[C@H]2Oc3ccc(NC(=O)Nc4ccc(C(F)(F)F)cc4)cc3C(=O)N([C@H](C)CO)C[C@@H]2C)cc1` the activation factor was 1.75 and the activity change, negative = activation was -75.5% (inactive).
`Cc1ccc2oc(-c3ccc(NC(=O)c4ccc5c(c4)OCO5)cc3)nc2c1` was tested, and the activation factor was 0.944 and the activity change, negative = activation was 5.6% (inactive).
In the case of `COc1ccc(S(=O)(=O)N(C)C[C@H]2Oc3ccc(NC(=O)Nc4ccc5c(c4)OCO5)cc3C(=O)N([C@H](C)CO)C[C@@H]2C)cc1`, the activation factor is reported as 1.86 and the activity change, negative = activation is reported as -86.1% (inactive).
With `Cc1ccccc1C1C(C#N)=C2N=C(N)c3c(sc4c3CCCCC4)N2C2=C1C(=O)CCC2` (centres undefined) the activation factor was 0.831 and the activity change, negative = activation was 16.9% (inactive).
